Data: PubChem BioAssay (NCI)
This is part of a sample that, as a whole, favours compounds with a hit. Of some 83,000 tested, about 20% had one in any assay.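 In brief: 96-well plates, 48 h treatment, single concentration, percent growth endpoint.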 A number with no mark means an inactive call. Activity calls are given as the source filed them. The calls were made as follows: active = growth percent below 10; inactive = the rest.

test system: EKVX NSCLC; experiment: NCI-60 one-dose screen, 48 h (100 = growth as untreated, 0 = no growth, -100 = all killed); conditions: 10 µM unless noted

Compound	growth
Brc1ccc(-c2n(Cc3ccc4ccccc4c3)c(-c3ccccc3)c(-c3ccccc3)[n+]2Cc2ccc3ccccc3c2)cc1	-86.7% (active)
O=C1CCCc2cc(OCC(=O)N3CCCCC3)ccc2N1	104%
COc1cc2c3c(n(CCCN4CCC[C@@H]4CO)c(=O)c2cc1OC)-c1cc2c(cc1C3=O)OCO2	-70.6% (active)
CC(=O)c1c(N)c(C#N)cn1-c1ccc(Cl)cc1Cl	93.8%
Cc1ccc(C2CC(c3ccc(S(=O)(=O)NCCNc4nc(Nc5ccc(F)cc5)nc(N(C)C)n4)cc3)=Nc3c(N)nc(N)nc3N2)cc1 (stereo not drawn)	62.7%
Cc1ccc(C(=O)C(c2c[nH]c3ccccc23)c2c[nH]c3ccccc23)cc1	56.5%
COc1cc(-c2nc3ccc(C)cc3[nH]2)ccc1OCc1nnc(-c2ccc(Br)cc2)o1	42.7%
Nc1nnc(-c2c[nH]c3ccc(Br)cc23)c(-c2c[nH]c3ncc(Br)cc23)n1	46.6%
Cc1ccc(-c2nc(C#N)c(S(=O)(=O)N3CCN(S(=O)(=O)c4ccc(Cl)cc4)CC3)o2)cc1	99%
CCOC(=O)C1=C(N)N(c2ccccc2)C2=C(C(=O)CC(C)(C)C2)C1c1ccccc1Cl (stereo not drawn)	74.6%
Cc1ccc(C(=O)NN2C(=O)/C(=C/C=C/c3ccc([N+](=O)[O-])o3)SC2=S)cc1	-97% (active)
CCCS(=O)(=O)N1CCCC(C(=O)Nc2nc3ccc(NC(=O)c4ccc(F)c(OC)c4F)cc3s2)C1 (stereo not drawn)	39.7%
O=C1CC(Sc2n[nH]c(-c3ccncc3)n2)C(=O)N1c1ccc(Br)cc1 (stereo not drawn)	106%
